Measured values: PubChem BioAssay (NCI)
The panel holds about 79,000 compounds, 15% with a hit somewhere; the sample as a whole holds those more often. Values without a mark were called inactive. Activity calls are given as the source filed them. No stated cut-off is given here; in the data, active means growth inhibition above about 70%; inactive means the rest.

Assays:
[1] = NCI Yeast Anticancer Drug Screen. Data for the rad52 strain (AID 147);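 further: 0% = growth of vehicle-treated control cultures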; details: S. cerevisiae rad52 mutant growth inhibition, hits give high values
In short: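 DNA repair-defective yeast; compound exposure; growth scored against vehicle controls.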

[2] = NCI Yeast Anticancer Drug Screen. Data for the wt1 strain (AID 149);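 further: 0% = growth of vehicle-treated wt1 cultures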; details: S. cerevisiae wt1 strain (SPY 50644) growth inhibition, hits give high values
In short: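 The wt1 strain was treated with compounds, and growth was compared with vehicle-treated cultures to give inhibition.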

[3] = NCI Yeast Anticancer Drug Screen. Data for the rad50EPP+ strain (AID 151);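 further: 0% = growth of vehicle-treated control cultures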; details: S. cerevisiae rad50 mutant strain, hits give high values
In short: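 rad50EPP+ yeast treated with test compounds. Readout: growth vs vehicle control.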

[4] = NCI Yeast Anticancer Drug Screen. Data for the mgt1 strain (AID 153); details: S. cerevisiae mgt1 mutant growth inhibition, hits give high values
In short: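 Growth inhibition relative to vehicle controls was scored for the mgt1 yeast strain after compound exposure.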

[5] = NCI Yeast Anticancer Drug Screen. Data for the rad50 strain (AID 155);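 further: 0% = growth of vehicle-only cultures of the same strain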; details: S. cerevisiae rad50 strain growth inhibition, hits give high values
In short: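 Cells are treated with compound, grown, and their growth is then scored against vehicle-only cultures of the same repair-deficient yeast strain.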

[6] = NCI Yeast Anticancer Drug Screen. Data for the mec2-1 strain (AID 157); details: S. cerevisiae mec2-1 strain, hits give high values
In short: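 Growth inhibition is read against vehicle-treated controls after compound exposure of the mec2-1 yeast strain, which is defective in DNA damage repair or cell cycle control.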

[7] = NCI Yeast Anticancer Drug Screen. Data for the sgs1 mgt1 strain (AID 161);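 further: 0% = growth of cultures given vehicle only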; details: S. cerevisiae sgs1 mgt1 strain, hits give high values
In short: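 Compounds are added to genetically altered yeast, and growth is compared with cultures given vehicle alone to give percent inhibition.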

[8] = NCI Yeast Anticancer Drug Screen. Data for the CLN2oe strain (AID 163);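 further: 0% = growth of vehicle-only control cultures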; details: S. cerevisiae CLN2oe strain, hits give high values
In short: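 Compound-treated yeast; growth vs vehicle ctrl = % inhibition. Genetically altered strain (cell-cycle control).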

[9] = NCI Yeast Anticancer Drug Screen. Data for the cln2 rad14 strain (AID 165);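 further: 0% = growth equal to vehicle treated cultures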; details: S. cerevisiae cln2 rad14 strain, hits give high values
In short: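 Growth inhibition, relative to vehicle-treated controls, is the read-out. The test organism is a yeast strain with defined genetic alterations, cln2 rad14.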

[10] = NCI Yeast Anticancer Drug Screen. Data for the bub3 strain (AID 167); details: S. cerevisiae bub3 mutant strain, hits give high values
In short: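 Part of a panel of yeast mutants defective in DNA damage repair or cell cycle regulation. Each strain is grown with compound, and inhibition is calculated relative to solvent-treated cultures.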

[11] = NCI Yeast Anticancer Drug Screen. Data for the wt2 strain (AID 169);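 further: 0% = growth of vehicle-treated yeast cultures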; details: S. cerevisiae wt2 strain growth inhibition, hits give high values
In short: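 Compound exposure of yeast; growth compared with vehicle controls; inhibition reported.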

[12] = NCI Yeast Anticancer Drug Screen. Data for the mlh1 strain (AID 171);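 further: 0% = growth of vehicle-treated control cultures of the same strain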; details: S. cerevisiae mlh1 strain growth inhibition, hits give high values
In short: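 Compounds are applied to a genetically altered yeast strain, and its growth is compared with that of vehicle-treated cultures to give percent inhibition.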

[13] = NCI Yeast Anticancer Drug Screen. Data for the sgs1 strain (AID 173);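 further: 0% = growth of vehicle-only control cultures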; details: S. cerevisiae sgs1 mutant, hits give high values
In short: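 Compounds applied to genetically altered yeast; growth compared with vehicle-treated cultures to give % inhibition.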

[14] = NCI Yeast Anticancer Drug Screen. Data for the mlh1 rad18 strain (AID 175); details: S. cerevisiae mlh1 rad18 strain growth inhibition, hits give high values
In short: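 Cells of a genetically altered yeast strain, deficient in DNA damage repair, were treated with compound. Their growth was then compared with that of vehicle-treated cultures to give inhibition.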

[15] = NCI Yeast Anticancer Drug Screen. Data for the rad18 strain (AID 177); details: S. cerevisiae rad18 mutant growth inhibition, hits give high values
In short: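 Compounds are applied to a repair-deficient yeast strain, and growth is compared with that of vehicle-treated cultures to give percent inhibition.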

[16] = at 5.0 µM (retest, dose inferred, filed as 0.5)
[17] = at 50.0 µM (retest, dose inferred, filed as 5.0)

## Nc1ccccc1C(=O)OCCc1ccccc1
[1]; at 1.2 µM
  growth inhibition: -9%
[1]; at 3.7 µM
  growth inhibition: -4%
[1]; at 11.0 µM
  growth inhibition: -21%
[1]; at 33.0 µM
  growth inhibition: -3%
[1]; at 100.0 µM
  growth inhibition: 91% (active)
[2]; at 1.2 µM
  growth inhibition: -25%
[2]; at 3.7 µM
  growth inhibition: -6%
[2]; at 11.0 µM
  growth inhibition: -23%
[2]; at 33.0 µM
  growth inhibition: -26%
[2]; at 100.0 µM
  growth inhibition: 92% (active)
[3]; at 1.2 µM
  growth inhibition: -23%
[3]; at 3.7 µM
  growth inhibition: -9%
[3]; at 11.0 µM
  growth inhibition: 13%
[3]; at 33.0 µM
  growth inhibition: 22%
[3]; at 100.0 µM
  growth inhibition: 73% (active)
[4]; at 1.2 µM
  growth inhibition: -74%
[4]; at 3.7 µM
  growth inhibition: -63%
[4]; at 11.0 µM
  growth inhibition: -62%
[4]; at 33.0 µM
  growth inhibition: -52%
[4]; at 100.0 µM
  growth inhibition: 96% (active)
[5]; at 1.2 µM
  growth inhibition: -3%
[5]; at 3.7 µM
  growth inhibition: -7%
[5]; [16]
  growth inhibition: 36%
[5]; at 11.0 µM
  growth inhibition: -31%
[5]; at 33.0 µM
  growth inhibition: 13%
[5]; [17]
  growth inhibition: 93% (active)
[5]; at 50.0 µM
  growth inhibition: 82.9% (active)
[5]; at 100.0 µM
  growth inhibition: 97% (active)
[6]; at 1.2 µM
  growth inhibition: -8%
[6]; at 3.7 µM
  growth inhibition: -4%
[6]; [16]
  growth inhibition: 38%
[6]; at 11.0 µM
  growth inhibition: -6%
[6]; at 33.0 µM
  growth inhibition: 13%
[6]; [17]
  growth inhibition: 99% (active)
[6]; at 50.0 µM
  growth inhibition: 48.1%
[6]; at 100.0 µM
  growth inhibition: 85% (active)
[7]; [16]
  growth inhibition: -17%
[7]; [17]
  growth inhibition: 74% (active)
[7]; at 50.0 µM
  growth inhibition: 68%
[8]; at 1.2 µM
  growth inhibition: 19%
[8]; at 3.7 µM
  growth inhibition: 17%
[8]; at 11.0 µM
  growth inhibition: 14%
[8]; at 33.0 µM
  growth inhibition: -1%
[8]; at 100.0 µM
  growth inhibition: 91% (active)
[9]; [16]
  growth inhibition: 62%
[9]; [17]
  growth inhibition: 76% (active)
[9]; at 50.0 µM
  growth inhibition: 44.5%
[10]; at 1.2 µM
  growth inhibition: -10%
[10]; at 3.7 µM
  growth inhibition: 0%
[10]; [16]
  growth inhibition: 12%
[10]; at 11.0 µM
  growth inhibition: -1%
[10]; at 33.0 µM
  growth inhibition: 5%
[10]; [17]
  growth inhibition: 78% (active)
[10]; at 50.0 µM
  growth inhibition: 89.5% (active)
[10]; at 100.0 µM
  growth inhibition: 76% (active)
[11]; at 1.2 µM
  growth inhibition: -16%
[11]; at 3.7 µM
  growth inhibition: -15%
[11]; at 11.0 µM
  growth inhibition: 3%
[11]; at 33.0 µM
  growth inhibition: -12%
[11]; at 100.0 µM
  growth inhibition: 94% (active)
[12]; at 1.2 µM
  growth inhibition: -15%
[12]; at 3.7 µM
  growth inhibition: -17%
[12]; at 11.0 µM
  growth inhibition: -18%
[12]; at 33.0 µM
  growth inhibition: -7%
[12]; at 100.0 µM
  growth inhibition: 97% (active)
[13]; at 1.2 µM
  growth inhibition: -38%
[13]; at 3.7 µM
  growth inhibition: -32%
[13]; at 11.0 µM
  growth inhibition: -32%
[13]; at 33.0 µM
  growth inhibition: -28%
[13]; at 100.0 µM
  growth inhibition: 94% (active)
[14]; [16]
  growth inhibition: 34%
[14]; [17]
  growth inhibition: 87% (active)
[14]; at 50.0 µM
  growth inhibition: 85.7% (active)
[15]; at 1.2 µM
  growth inhibition: -58%
[15]; at 3.7 µM
  growth inhibition: -22%
[15]; at 11.0 µM
  growth inhibition: -29%
[15]; at 33.0 µM
  growth inhibition: -24%
[15]; at 100.0 µM
  growth inhibition: 87% (active)

## Oc1ccc(Cl)cc1Cc1ccccc1
[1]; at 1.2 µM
  growth inhibition: -21%
[1]; at 3.7 µM
  growth inhibition: 4%
[1]; at 11.0 µM
  growth inhibition: 70% (active)
[1]; at 33.0 µM
  growth inhibition: 98% (active)
[1]; at 100.0 µM
  growth inhibition: 98% (active)
[2]; at 1.2 µM
  growth inhibition: -41%
[2]; at 3.7 µM
  growth inhibition: -11%
[2]; at 11.0 µM
  growth inhibition: 60%
[2]; at 33.0 µM
  growth inhibition: 99% (active)
[2]; at 100.0 µM
  growth inhibition: 99% (active)
[3]; at 1.2 µM
  growth inhibition: -52%
[3]; at 3.7 µM
  growth inhibition: -15%
[3]; at 11.0 µM
  growth inhibition: 28%
[3]; at 33.0 µM
  growth inhibition: 95% (active)
[3]; at 100.0 µM
  growth inhibition: 97% (active)
[4]; at 1.2 µM
  growth inhibition: 11%
[4]; at 3.7 µM
  growth inhibition: -2%
[4]; at 11.0 µM
  growth inhibition: 85% (active)
[4]; at 33.0 µM
  growth inhibition: 98% (active)
[4]; at 100.0 µM
  growth inhibition: 99% (active)
[5]; at 1.2 µM
  growth inhibition: -46%
[5]; at 3.7 µM
  growth inhibition: -43%
[5]; [16]
  growth inhibition: 58%
[5]; at 11.0 µM
  growth inhibition: 54%
[5]; at 33.0 µM
  growth inhibition: 98% (active)
[5]; [17]
  growth inhibition: 86% (active)
[5]; at 50.0 µM
  growth inhibition: 92% (active)
[5]; at 100.0 µM
  growth inhibition: 98% (active)
[6]; at 1.2 µM
  growth inhibition: -40%
[6]; at 3.7 µM
  growth inhibition: 5%
[6]; [16]
  growth inhibition: 54%
[6]; at 11.0 µM
  growth inhibition: 77% (active)
[6]; at 33.0 µM
  growth inhibition: 84% (active)
[6]; [17]
  growth inhibition: 83% (active)
[6]; at 50.0 µM
  growth inhibition: 93.7% (active)
[6]; at 100.0 µM
  growth inhibition: 99% (active)
[7]; [16]
  growth inhibition: -5%
[7]; [17]
  growth inhibition: 44%
[7]; at 50.0 µM
  growth inhibition: 94.4% (active)
[8]; at 1.2 µM
  growth inhibition: -11%
[8]; at 3.7 µM
  growth inhibition: -30%
[8]; at 11.0 µM
  growth inhibition: 71% (active)
[8]; at 33.0 µM
  growth inhibition: 99% (active)
[8]; at 100.0 µM
  growth inhibition: 99% (active)
[9]; [16]
  growth inhibition: 41%
[9]; [17]
  growth inhibition: 99% (active)
[9]; at 50.0 µM
  growth inhibition: 92.9% (active)
[10]; at 1.2 µM
  growth inhibition: -52%
[10]; at 3.7 µM
  growth inhibition: -18%
[10]; [16]
  growth inhibition: 36%
[10]; at 11.0 µM
  growth inhibition: 70% (active)
[10]; at 33.0 µM
  growth inhibition: 100% (active)
[10]; [17]
  growth inhibition: 99% (active)
[10]; at 50.0 µM
  growth inhibition: 92.5% (active)
[10]; at 100.0 µM
  growth inhibition: 100% (active)
[11]; at 1.2 µM
  growth inhibition: -53%
[11]; at 3.7 µM
  growth inhibition: -16%
[11]; at 11.0 µM
  growth inhibition: 54%
[11]; at 33.0 µM
  growth inhibition: 98% (active)
[11]; at 100.0 µM
  growth inhibition: 98% (active)
[12]; at 1.2 µM
  growth inhibition: 12%
[12]; at 3.7 µM
  growth inhibition: -9%
[12]; at 11.0 µM
  growth inhibition: 69%
[12]; at 33.0 µM
  growth inhibition: 99% (active)
[12]; at 100.0 µM
  growth inhibition: 99% (active)
[13]; at 1.2 µM
  growth inhibition: -23%
[13]; at 3.7 µM
  growth inhibition: -17%
[13]; at 11.0 µM
  growth inhibition: 66%
[13]; at 33.0 µM
  growth inhibition: 98% (active)
[13]; at 100.0 µM
  growth inhibition: 99% (active)
[14]; [16]
  growth inhibition: 29%
[14]; [17]
  growth inhibition: 70% (active)
[14]; at 50.0 µM
  growth inhibition: 93% (active)
[15]; at 1.2 µM
  growth inhibition: -71%
[15]; at 3.7 µM
  growth inhibition: -30%
[15]; at 11.0 µM
  growth inhibition: 54%
[15]; at 33.0 µM
  growth inhibition: 95% (active)
[15]; at 100.0 µM
  growth inhibition: 97% (active)
